The values below come from PubChem BioAssay (NCI).

This is part of a sample that, as a whole, favours compounds with a hit. Of some 83,000 tested, about 20% had one in any assay.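 96-well plates, one dose, 48 hours. Percent growth reported; active if below 10.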 Values without a mark were called inactive. Activity calls are given as the source filed them.

For the first test, the system named is SW-620 colon. The test is described as follows: NCI-60 one-dose screen, 48 h (100 = growth as untreated, 0 = no growth, -100 = all killed). The note with it: 10 µM unless noted.
In the case of `COc1ccc2c(c1)C(=O)/C(=C/c1cccc(OCC(=O)c3ccccc3)c1)CC2`, the growth was 66%.

For `NC(=Nc1ccccc1)SCCCCSC(N)=Nc1ccccc1`, the growth is 92.3%.

Regarding `CC/C(=C\c1ccc(N(C)C)cc1)c1ccncc1`, the growth is 19.9%.

With `CCOC(=O)c1cc(-c2cccnc2)nc2c(Cl)cc(Cl)cc12`, the growth was 103%.

On to `Clc1ccc(-n2cnc3c(Cl)ncnc32)cc1Cl`, for which the growth is 78.6%.

On to `O=C(CSCC(=O)N/N=C/c1ccccc1O)N/N=C\c1ccccc1O`, for which the growth is 39.3%.

For the compound `COc1ccc(C(=O)COc2cccc(/C=C3\Oc4ccc5ccccc5c4C3=O)c2)cc1`, the growth was 19%.

In the case of `CC(=O)NC1(C(=O)O)CCCC1`, the growth was 103%.

In the case of `CCOC(=O)C1=NN(c2ccc(Cl)cc2)C2C3N(c4ccc(Cl)cc4)N=C(C(=O)OCC)N3c3ccccc3N12` (centres undefined), the growth was 110%.

Turning to `CC(=O)Oc1ccc(C23c4ccccc4C2(OC(C)=O)c2cc(OC(C)=O)ccc23)cc1` (centres undefined), the growth was 80.3%.

As for `COc1ccc(/C=C2\NC(=S)NC2=O)cc1`, the growth is 105%.

On to `O=C(/C=C/c1ccccc1)CC(c1ccccc1)N1CCOCC1` (centres undefined), for which the growth is -16.7% (active).

Turning to `CCn1c2ccccc2c2ccc(C(C)=O)cc21`, the growth is 114%.

Turning to `Cc1ccc(C=C2C(Cl)=C(Cl)C(Cl)=C2Cl)cc1`, the growth was -77.9% (active).

As for `Cc1ccccc1NC(=O)c1cc2ccccc2cc1O`, the growth is 47.2%.

For `c1ccc(-n2nnnc2-c2cccc3ccccc23)cc1`, the growth was 20.8%.

As for `Nc1ccccc1-c1ccc([N+](=O)[O-])cc1`, the growth is 43.8%.

On to `c1cnc2ccc3ncccc3c2c1`, for which the growth was 100%.

With `CC(=O)n1c2ccccc2c2ccccc21`, the growth was 106%.

With `CC1=CC(=O)C(C(C)=Nc2ccccc2Cl)C(=O)O1` (centres undefined), the growth was 91.6%.

For the compound `COc1c(O)cc2oc3cc(O)c(CC=C(C)C)c(O)c3c(=O)c2c1C/C=C(\C)CCC=C(C)C`, the growth was 41.5%.

For the compound `CCOC(=O)c1ccccc1OC(=O)NNc1ccccc1`, the growth is 45.6%.

Take `O=C(/C=C/c1cc2ccccc2[nH]c1=O)c1ccc(O)cc1`: the growth is -10.8% (active).

With `COc1cc(/C=C2\COc3ccc(O)cc3C2=O)cc(OC)c1`, the growth was 2.07% (active).

In the case of `ClC1=C(Cl)C(Cl)=C(Cl)C1=C/C=C/c1ccccc1`, the growth was -55.2% (active).

Regarding `COc1cccc(CCC2C(=O)CCCC2=O)c1`, the growth is 112%.

On to `CSc1ncc2ncn(C3OC(CO)C(O)C3O)c2n1` (centres undefined), for which the growth is 96.5%.

Consider `CN(C)CCCN1c2nc3ccccc3cc2Sc2cc3ccccc3nc21`, for which the growth is -93.5% (active).

As for `Cc1c(C)c(N2C(=O)C=CC2=O)c(C)c(C)c1N1C(=O)C=CC1=O`, the growth was 81.7%.

With `CC12CCC3C(CCC4CC(=O)/C(=C\O)CC43C)C1CCC(=O)O2` (centres undefined), the growth is 110%.

`CC(C)C/C(=N\NC(=O)c1ccncc1)c1cc(Cl)ccc1O`: the growth was 31.1%.

Turning to `OC(Cc1cccnc1)c1ccccc1` (centres undefined), the growth was 100%.

On to `Cn1cnc([N+](=O)[O-])c1S(=O)(=O)Oc1ccc(Cl)cc1`, for which the growth was -31% (active).

In the case of `O=C(N1CCC(CN=c2cc3n(-c4ccc(Cl)cc4)c4ccccc4nc-3cc2Nc2ccc(Cl)cc2)CC1)N1CC1`, the growth is -83% (active).

As to `CN1COc2ccc3ccccc3c2C1`, the growth was 99.7%.

For the compound `CCCCCCCC1(C)NC(=O)NC1=O` (centres undefined), the growth is 100%.

For `CC(O)c1nc2c(c(=O)n(C)c(=O)n2C)n1C` (centres undefined), the growth is 110%.

The next test deals with MCF7 breast. Described as above. The settings on record: 10 µM unless noted.
In the case of `COc1ccc2c(c1)C(=O)/C(=C/c1cccc(OCC(=O)c3ccccc3)c1)CC2`, the growth is 48.7%.

As for `NC(=Nc1ccccc1)SCCCCSC(N)=Nc1ccccc1`, the growth is 87.5%.

Take `CC/C(=C\c1ccc(N(C)C)cc1)c1ccncc1`: the growth is 28.8%.

Regarding `CCOC(=O)c1cc(-c2cccnc2)nc2c(Cl)cc(Cl)cc12`, the growth was 90.5%.

As to `Clc1ccc(-n2cnc3c(Cl)ncnc32)cc1Cl`, the growth was 89.8%.

`COc1ccc(C(=O)COc2cccc(/C=C3\Oc4ccc5ccccc5c4C3=O)c2)cc1`: the growth was 10.1%.

With `CCOC(=O)C1=NN(c2ccc(Cl)cc2)C2C3N(c4ccc(Cl)cc4)N=C(C(=O)OCC)N3c3ccccc3N12` (centres undefined), the growth is 85.7%.

As for `CC(=O)Oc1ccc(C23c4ccccc4C2(OC(C)=O)c2cc(OC(C)=O)ccc23)cc1` (centres undefined), the growth is 49.5%.

For `COc1ccc(/C=C2\NC(=S)NC2=O)cc1`, the growth was 99.9%.

Regarding `O=C(/C=C/c1ccccc1)CC(c1ccccc1)N1CCOCC1` (centres undefined), the growth was 11.1%.

As to `Cc1ccc(C=C2C(Cl)=C(Cl)C(Cl)=C2Cl)cc1`, the growth was -23.8% (active).

For `Cc1ccccc1NC(=O)c1cc2ccccc2cc1O`, the growth is 80.5%.

As to `c1ccc(-n2nnnc2-c2cccc3ccccc23)cc1`, the growth is 19.8%.

In the case of `Nc1ccccc1-c1ccc([N+](=O)[O-])cc1`, the growth is 40.1%.

With `c1cnc2ccc3ncccc3c2c1`, the growth was 92%.

As to `CC(=O)n1c2ccccc2c2ccccc21`, the growth was 104%.

For the compound `CC1=CC(=O)C(C(C)=Nc2ccccc2Cl)C(=O)O1` (centres undefined), the growth is 118%.

With `COc1c(O)cc2oc3cc(O)c(CC=C(C)C)c(O)c3c(=O)c2c1C/C=C(\C)CCC=C(C)C`, the growth was 21.9%.

Consider `CCOC(=O)c1ccccc1OC(=O)NNc1ccccc1`, for which the growth was 50.3%.

For the compound `O=C(/C=C/c1cc2ccccc2[nH]c1=O)c1ccc(O)cc1`, the growth was 14.7%.

Regarding `ClC1=C(Cl)C(Cl)=C(Cl)C1=C/C=C/c1ccccc1`, the growth was -19.6% (active).

Turning to `COc1cccc(CCC2C(=O)CCCC2=O)c1`, the growth is 108%.

Turning to `CSc1ncc2ncn(C3OC(CO)C(O)C3O)c2n1` (centres undefined), the growth was 122%.

Regarding `CN(C)CCCN1c2nc3ccccc3cc2Sc2cc3ccccc3nc21`, the growth is -97.9% (active).

Regarding `Cc1c(C)c(N2C(=O)C=CC2=O)c(C)c(C)c1N1C(=O)C=CC1=O`, the growth is 103%.

Consider `CC12CCC3C(CCC4CC(=O)/C(=C\O)CC43C)C1CCC(=O)O2` (centres undefined), for which the growth is 102%.

As to `CC(C)C/C(=N\NC(=O)c1ccncc1)c1cc(Cl)ccc1O`, the growth is 5.38% (active).

Regarding `OC(Cc1cccnc1)c1ccccc1` (centres undefined), the growth is 104%.

On to `Cn1cnc([N+](=O)[O-])c1S(=O)(=O)Oc1ccc(Cl)cc1`, for which the growth was 63.7%.

Consider `O=C(N1CCC(CN=c2cc3n(-c4ccc(Cl)cc4)c4ccccc4nc-3cc2Nc2ccc(Cl)cc2)CC1)N1CC1`, for which the growth was -71.6% (active).

As for `CN1COc2ccc3ccccc3c2C1`, the growth was 91.8%.

In the case of `CCCCCCCC1(C)NC(=O)NC1=O` (centres undefined), the growth was 97.6%.
